# Reference: the supplement of paper PMC10981050
# Counter-ions that a name gives are not always drawn.
# System: OCI-AML2
# Assay: cell viability relative to vehicle control; higher = less cytotoxic
# Details: 10 µM; SRSF2 genotype: P95H/wt
# How it was run: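 Each screen used CRISPR-edited mutant and wild-type clones from four leukaemia lines. Compounds were acoustically dispensed at a single 10 µM dose, and CellTiter-Glo luminescence was read after 48 h with the supernatant first removed. Viability was analysed in Genedata Screener and given as percent of the on-plate vehicle control.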
row,Compound,cell viability [%]
1,CCc1c(O)cc(O)c(C(=O)c2ccc(OCCN3CCOCC3)c(OC)c2)c1CC(=O)N(CCOC)CCOC,19.3
2,O=C(NCCS(=O)(=O)c1ccc(C(F)(F)F)cn1)c1ccc(Cl)cc1,91.7
3,Clc1ccc2c(c1)CCc1cccnc1C2=C1CCNCC1 [Desloratadine],94.8
4,Cc1ccc(C(=O)O)c(O)c1 [4-Methylsalicylic acid],99.3
5,CCC(=O)Nc1cccc(Oc2nc(Nc3ccc(N4CCN(C)CC4)cc3OC)ncc2Cl)c1,61.2
6,CN(N=O)C(=O)NC1C(O)OC(CO)C(O)C1O (stereo not given) [Streptozotocin (STZ)],100
7,C=CS(=O)(=O)NC1CCN(C(=O)CNc2cc(I)c(Cl)cc2OC)CC1 [K-Ras(G12C) inhibitor 9],22.1
8,CCCc1nn(C)c2c(=O)[nH]c(-c3cc(S(=O)(=O)N4CCN(C)CC4)ccc3OCC)nc12 [Sildenafil citrate],118
9,CNC(=O)Nc1ccc(-c2nc(N3CC4CCC(C3)O4)c3cnn(C4CCC5(CC4)OCCO5)c3n2)cc1,29
10,CO/N=C(\C(=O)N[C@@H]1C(=O)N2C(C(=O)O)=C(CSc3nc(C)c(CC(=O)O)s3)CS[C@H]12)c1csc(N)n1 [Cefodizime Sodium],99.6
11,COC(=O)C1=C(C)NC(C)=C(C(=O)OCCN2CCN(C(c3ccccc3)c3ccccc3)CC2)C1c1cccc([N+](=O)[O-])c1 (stereo not given) [Manidipine (Manyper)],29.8
12,Cc1cccc(CC(=O)N2CCc3c2ccc(-c2cn(C)c4ncnc(N)c24)c3F)n1,69.3
13,CNC1CCCN(c2c(F)cc3c(=O)c(C(=O)O)cn(C4CC4)c3c2OC)C1 (stereo not given) [Balofloxacin],106
14,Cc1ccc(S(=O)(=O)NC(=O)NN2CC3CCCC3C2)cc1 (stereo not given) [Gliclazide (Diamicron)],113
15,CN1CC2c3ccccc3Oc3ccc(Cl)cc3C2C1 (stereo not given) [Asenapine maleate],69.9
16,CC[C@H]1OC(=O)[C@H](C)[C@@H](O[C@H]2C[C@@](C)(OC)[C@@H](O)[C@H](C)O2)[C@H](C)[C@@H](O[C@@H]2O[C@H](C)C[C@H](N(C)C)[C@H]2O)[C@](C)(O)C[C@@H](C)/C(=N\OCOCCOC)[C@H](C)[C@@H](O)[C@]1(C)O [Roxithromycin (Roxl-150)],93.6
17,CC(C)c1nc(CN(C)C(=O)N[C@H](C(=O)N[C@@H](Cc2ccccc2)C[C@H](O)[C@H](Cc2ccccc2)NC(=O)OCc2cncs2)C(C)C)cs1 [Ritonavir],102
18,Nc1nccc(Oc2ccc3c(C(=O)Nc4cccc(C(F)(F)F)c4)cccc3c2)n1,94.8
19,N[C@@H](Cc1c[nH]c2ccc(O)cc12)C(=O)O [5-hydroxytryptophan (5-HTP)],94.5
20,CCCOc1ccc2c(c1)CC[C@@H]1[C@@H]2CC[C@]2(C)[C@@H](OC)CC[C@@H]12 [Promestriene],59.6
21,CCOCCn1c(N2CCCN(C)CC2)nc2ccccc21 [Emedastine],114
22,COc1cc2c(c(OC)c1OC)-c1c(cc3c(c1OC)OCO3)C[C@H](C)[C@](C)(O)[C@H]2OC(=O)c1ccccc1 [Schisantherin A],106
23,COc1ccc2c(c1O)-c1c(O)c(OC)cc3c1[C@H](C2)[N+](C)(C)CC3 [Magnoflorine],103
24,NCc1c[nH]c(=S)n1[C@H]1CCc2c(F)cc(F)cc2C1 [Nepicastat hydrochloride],101
25,CC(=O)Nc1ccc(OC(=O)c2ccccc2OC(C)=O)cc1 [Benorylate],107
26,CCC(=O)NC[C@@H]1C[C@H]1c1cccc2c1CCO2 [Tasimelteon],88
27,COc1ncnc(NS(=O)(=O)c2ccc(N)cc2)c1OC [Sulfadoxine (Sulphadoxine)],98.5
28,N[C@@H](Cc1cc(I)c(Oc2cc(I)c(O)c(I)c2)c(I)c1)C(=O)O [Levothyroxine sodium],100
29,C=C(C)[C@@H]1CC[C@]2(C(=O)O)CC[C@]3(C)[C@H](CC[C@@H]4[C@@]5(C)CC[C@H](O)[C@@](C)(CO)[C@@H]5CC[C@]43C)[C@@H]12 [23-Hydroxybetulinic acid],103
30,C[C@]12C=CC(=O)C=C1CC[C@H]1[C@@H]3C[C@@H](O)[C@](O)(C(=O)CO)[C@@]3(C)C[C@H](O)[C@@]12F [Triamcinolone (Aristocort)],110
